# PubChem BioAssay (NCI)
# Compounds without any hit were thinned out: in the full panel of roughly 83,000, 20% have a hit.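 Single-concentration screen, 48 h exposure, 96-well plates. Endpoint: percent growth. Below 10 = active.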 The source made the active and inactive calls.
# Test system: HCT-15 colon
# Experiment: NCI-60 one-dose screen, 48 h (100 = growth as untreated, 0 = no growth, -100 = all killed)
# Conditions: 10 µM unless noted
# Procedure: Growth inhibition of the HCT-15 human tumor cell line is measured as a screen for anti-cancer activity. Cells are grown in 96 well plates and exposed to the test compound for 48 hours. Compounds are tested at a single concentration, which is 10^-5 M for most compounds. The reported endpoint is percent growth (GI% or GIPRCNT), where numbers from 0 - 100% represent growth inhibition, and numbers from -100% - 0 represent cell death. For example, a value of 40 represents 60% growth inhibition. A value of 0 means no net growth occurred over the course of the experiment. A value of -40 indicates 40% of cells at the beginning of the experiment died by the end of the experiment. A value of -100 means all cells are dead at the end of the experiment.
# NCI-60 Human Tumor Cell Lines Screen was performed using the standard one-dose NCI protocol, which is described in more detail at https://dtp.cancer.gov/discovery_development/nci-60/default.htm.
# Compounds with GIPRCNT values below 10 were considered active. Activity score was based on GIPRCNT using the following formula: […]
# Score is 0 for GIPRCNT values of 100 or above, 50 for GIPRCNT values of 0, and 100 for GIPRCNT values of -100.
row,SMILES,growth
1,CN1CCN(CC(=O)Nc2nc3c(s2)Nc2cc(Cl)c(Cl)cc2NC3=O)CC1,104% (inactive)
2,CCCCn1c(Cc2ccc(Cl)cc2)nc2cc(OC)c(OC)cc2c1=O,75.4% (inactive)
3,O[C@@H]1Cc2ccc3ccccc3c2N[C@H](c2ccoc2)C1,111% (inactive)
4,COc1cc(/C=C/C(=O)c2ccc(F)cc2)ccc1OCCCCCOc1cc2c(cc1OC)C(=O)N1CCCC1C=N2 (stereo not given),-3.47% (active)
5,Cc1nc2cc(NC(=O)CN3CCN(CCN4C(=O)c5cccc6cccc(c56)C4=O)CC3)ccc2s1,45% (inactive)
6,CCCCCCCCCCCCCCCCN=C(CC(=O)O)C(=O)O,102% (inactive)
7,COc1cc(C(=O)/C=C/c2cccnc2Nc2ccccc2)cc(OC)c1OC,-33.7% (active)
8,COc1cc(OC)c2sc(-c3ccc(-n4cncc4-c4ccc(N)cc4)cc3)nc2c1,69.7% (inactive)
9,COc1ccc2c3c(c(OCCCN(C)C)nc2c1)-c1ccc(Cl)cc1C3=O,-89.4% (active)
10,Cc1ccc2c(c1)O/C(=C\c1ccc([N+](=O)[O-])o1)C2=O,4.4% (active)
11,O=C1c2ccccc2-c2c1nc1ccccc1[n+]2[O-],101% (inactive)
12,CC(=O)NCCSC(=O)C(=O)SCCNC(C)=O,119% (inactive)
13,Cc1ccc(C(=O)Nc2ccc(Cl)cc2C(=O)NCc2ccccc2)cc1,57.4% (inactive)
14,Cc1c(C(N)=O)sc2nc(SCC(=O)Nc3ccc(Cl)cc3)n(-c3ccccc3)c(=O)c12,121% (inactive)
15,O=C1/C(=N/O)CCc2ccccc21,102% (inactive)
16,CCN1C2=C(SC(=S)C1=C1SC(C(=O)OC)=C(C(=O)OC)S1)SC(=Nc1ccc(OC)cc1)C2=O,-20.7% (active)
17,O=c1ccn(C2CCCO2)c(=O)[nH]1 (stereo not given),105% (inactive)
18,C=CC1=C(C(=O)O)N2C(=O)[C@@H](NC(=O)/C(=N\O)c3csc(N)n3)[C@H]2SC1 (stereo in doubt),105% (inactive)
19,Nc1ccc(C2=Nc3cccc4cccc(c34)S2)cc1,54.5% (inactive)
20,N=c1ccn2c(n1)O[C@@H]1[C@@H](O)[C@H](CO)O[C@@H]12,64.4% (inactive)

row,SMILES,growth
1,CC(O)c1nc2c(c(=O)n(C)c(=O)n2C)n1C (stereo not given),104% (inactive)
2,Cc1cc2c(cc1C)Nc1sc(NC(=O)CN3CCN(C)CC3)nc1C(=O)N2,101% (inactive)
3,c1ccc(N2CCN(c3nncc4ccccc34)CC2)nc1,108% (inactive)
4,Cn1cc(-c2csc(-c3cn(C)c4ncccc34)n2)c2cccnc21,90.6% (inactive)
5,C/C(=N/N=C(N)N)c1ccc(N)cc1,115% (inactive)
6,NC(=O)NN=C(C1CC1)C1CC1,98% (inactive)
7,CCOc1nc(-c2ccccc2)cc2c(O)c(-c3nnco3)[nH]c(=O)c12,23.5% (inactive)
8,O=C(O)c1ccc(NC(=O)c2ccc(Nc3ccnc(C(F)(F)F)c3)cc2)cc1,92.1% (inactive)
9,CC(=O)NC1(C(=O)O)CCCC1,112% (inactive)
10,Clc1cc(Cl)c(OCC#CI)cc1Cl,42.1% (inactive)
11,S=C(c1ccccc1)N1CCN(c2cccc(Cl)c2)CC1,105% (inactive)
12,C/C(=C\CCc1ccsc1)CC/C=C(\C)CCCN1CCC(CO)CC1,0.233% (active)
13,O=C(CCc1nnc2sc(-c3ccc(Cl)cc3Cl)nn12)c1nc2ccccc2[nH]1,-31.8% (active)
14,Cn1[nH]cc(/C=N/C(N)=O)c1=O,105% (inactive)
15,Oc1ccccc1/C=N\Nc1ccccc1,25.6% (inactive)
16,COc1ccc(/C=N/NC(=O)c2ccc(S(C)(=O)=O)cc2)cc1OC,102% (inactive)
17,C=CCCCCCCCCC(=O)[O][Sn]([CH2]CCC)([CH2]CCC)[CH2]CCC,-73.3% (active)
18,COc1cc(Oc2cc(-c3cccnc3)ccc2NC(=O)Nc2ccc(F)cc2F)cc(OC)c1OC,111% (inactive)
19,COc1ccc2c(c1)nc(N)c1c3cc(C)c(C)cc3cn21,48.7% (inactive)
20,O=C(CSc1nnc(Nc2ccccc2)s1)NCCc1ccc(F)cc1,120% (inactive)
